Results on 27 compounds are retold here after the supplement of paper PMC13380429.

For experiment [1], the system named is Vero E6 infected with SARS-CoV-2. Put plainly: morphology score (similarity to uninfected cells); higher = more like uninfected cells. As to conditions: 24 h.
Experiment [2] has the same test system. Put plainly: SARS-CoV-2 infection rate relative to infected DMSO; higher = more infection, active = 60 or less. As to conditions: 24 h.

In experiment [1], `C=CC[N@@+]12CC[C@@]34c5ccccc5N5/C=C6/[C@H]7C[C@H]8[C@@]9(CC[N@@+]8(CC=C)C/C7=C/CO)c7ccccc7N(/C=C(/[C@@H](C[C@@H]31)/C(=C\CO)C2)[C@H]54)[C@@H]69` [alcuronium] (10 µM) came in with a morphology score of -0.108. Also, the SARS-CoV-2 infection rate in experiment [2] is 114% (inactive).
On to `CCOC(=O)[C@@H](C)Oc1ccc(Oc2nc3ccc(Cl)cc3o2)cc1` [fenoxaprop-p-ethyl] (10 µM), for which the morphology score in experiment [1] was -0.0825. Besides, the SARS-CoV-2 infection rate in experiment [2] is 106% (inactive).
`CC(C)OC(=O)OCOP(=O)(CO[C@H](C)Cn1cnc2c(N)ncnc21)OCOC(=O)OC(C)C` [tenofovir-disoproxil] (10 µM) displayed a morphology score in experiment [1] of -0.00661. In addition, in experiment [2], the SARS-CoV-2 infection rate is 116% (inactive).
As to `O=C(COc1cccc2c(=O)[nH]ccc12)c1ccccc1` (10 µM), the morphology score in experiment [1] was 0.0752. In addition, the SARS-CoV-2 infection rate in experiment [2] is 87% (inactive).
For `COc1cc(Br)c(S(=O)(=O)Nc2ccc(Cl)c(O[C@@H]3CCN(C)C3)c2)cc1OC` (10 µM), in experiment [1], the morphology score was -0.105. In experiment [2], the SARS-CoV-2 infection rate was 102% (inactive).
In experiment [1], `C#C[C@]1(OC(=O)CCCCCC)CC[C@H]2[C@@H]3CCC4=CC(=O)CC[C@@H]4[C@H]3CC[C@@]21C` [norethisterone-enanthate] (10 µM) had a morphology score of 0.146. Moreover, the SARS-CoV-2 infection rate in experiment [2] was 96.5% (inactive).
In the case of `CC(=O)O[C@]1(C(C)=O)CC[C@H]2[C@@H]3C=C(Cl)C4=CC(=O)CC[C@]4(C)[C@H]3CC[C@@]21C` [chlormadinone-acetate] (10 µM), the morphology score in experiment [1] worked out at 0.106. The SARS-CoV-2 infection rate in experiment [2] is 106% (inactive).
Compound `CC(Oc1ccc(O)cc1)(P(=O)(O)O)P(=O)(O)O` (10 µM) showed a morphology score in experiment [1] of 0.0418. Also, the SARS-CoV-2 infection rate in experiment [2] was 107% (inactive).
In the same order, the values of `CO[C@]12C[C@@H](COC(=O)c3cncc(Br)c3)CN(C)[C@@H]1Cc1cn(C)c3cccc2c13` [nicergoline] (10 µM) are 0.275 and 81% (inactive).
As for `O=C1NC(=O)/C(=C/c2ccc(-c3ccc(F)cc3O)o2)S1` (10 µM), the morphology score in experiment [1] worked out at 0.146. The SARS-CoV-2 infection rate in experiment [2] was 108% (inactive).
In experiment [1], `N#Cc1cccc(-c2nc(-c3cccnc3)no2)c1` (10 µM) showed a morphology score of 0.143. Besides, the SARS-CoV-2 infection rate in experiment [2] is 98.5% (inactive).
`CCCN1CCN(c2ccc(C(=O)NC3(C(=O)NCC#N)CCCCC3)cc2)CC1` [balicatib] (10 µM) yielded a morphology score in experiment [1] of 0.59. The SARS-CoV-2 infection rate in experiment [2] is 46% (active).
The compound `Cc1sc2c(c1C)C(c1ccc(Cl)cc1)=N[C@@H](CC(=O)Nc1ccc(OCCOCCOCCOCCNc3cccc4c3C(=O)N(C3CCC(=O)NC3=O)C4=O)cc1)c1nnc(C)n1-2` (some centres undefined) (10 µM) had a morphology score in experiment [1] of -0.0682. Besides, the SARS-CoV-2 infection rate in experiment [2] is 100% (inactive).
In experiment [1], `CC[C@]1(O)C[C@@H]2CN(CCc3c([nH]c4ccccc34)[C@@](C(=O)OC)(c3cc4c(cc3OC)N(C)[C@H]3[C@@](O)(C(=O)OC)[C@H](OC(C)=O)[C@]5(CC)C=CCN6CC[C@]43[C@@H]65)C2)C1` [Vinblastine (sulfate)] (0.833333 µM) registered a morphology score of -0.0326. Also, the SARS-CoV-2 infection rate in experiment [2] was 102% (inactive).
As for `C=CCN1CC[C@]23c4c5ccc(O)c4O[C@H]2/C(=N/NC(=O)c2ccccc2)CC[C@@]3(O)[C@H]1C5` [naloxone-benzoylhydrazone] (10 µM), the morphology score in experiment [1] is 0.0722. Further, the SARS-CoV-2 infection rate in experiment [2] was 110% (inactive).
Compound `COc1ccc2c(O[C@@H]3C[C@H]4C(=O)N[C@]5(C(=O)NS(=O)(=O)C6CC6)C[C@H]5/C=C\CCCCN(C)C(=O)[C@@H]4C3)cc(-c3nc(C(C)C)cs3)nc2c1C` [simeprevir] (10 µM) came in with a morphology score in experiment [1] of 0.0609. In experiment [2], the SARS-CoV-2 infection rate was 88.5% (inactive).
For `CC(=O)NCCCOc1ccc(C(=O)N2CCC(N3C(=O)CCc4ccccc43)CC2)cc1` (10 µM), the morphology score in experiment [1] turned out to be 0.184. In experiment [2], the SARS-CoV-2 infection rate was 102% (inactive).
In the same order, the values of `CO[C@H]1[C@H](O)[C@@H](O)[C@@H](O)[C@H](O)[C@@H]1O` [pinitol] (10 µM) are -0.0343 and 114% (inactive).
In the same order, the values of `C=CCn1c(=O)c2cnc(Nc3ccc(N4CCN(C)CC4)cc3)nc2n1-c1cccc(C(C)(C)O)n1` (10 µM) are -0.0169 and 96% (inactive).
In experiment [1], `CN(C)Cc1ccc(S(=O)(=O)n2ccc(/C=C/C(=O)NO)c2)cc1` [resminostat] (0.833333 µM) returned a morphology score of -0.101. Also, the SARS-CoV-2 infection rate in experiment [2] was 116% (inactive).
With `NCCc1c[nH]cn1` [histamine] (10 µM), the morphology score in experiment [1] is -0.112. Further, in experiment [2], the SARS-CoV-2 infection rate was 114% (inactive).
The corresponding values for `CN(C)C/C=C(/c1ccc(Br)cc1)c1cccnc1` [zimelidine] (10 µM) are 0.166 and 97% (inactive).
`O=C(O[C@H]1C[C@H]2CC[C@@H](C1)[N+]21CCCC1)C(O)(c1ccccc1)c1ccccc1` [trospium] (10 µM): the morphology score in experiment [1] turned out to be 0.0583. Besides, in experiment [2], the SARS-CoV-2 infection rate is 102% (inactive).
In turn, `Oc1cccc(-c2c3nc(c(-c4cccc(O)c4)c4ccc([nH]4)c(-c4cccc(O)c4)c4nc(c(-c5cccc(O)c5)c5ccc2[nH]5)CC4)C=C3)c1` [temoporfin] (0.833333 µM) showed a morphology score in experiment [1] of -0.0311. Besides, in experiment [2], the SARS-CoV-2 infection rate was 111% (inactive).
In experiment [1], `CC(C)[C@H](NS(=O)(=O)c1ccc(-c2ccc(Br)cc2)cc1)C(=O)O` (10 µM) displayed a morphology score of -0.0577. Further, the SARS-CoV-2 infection rate in experiment [2] is 107% (inactive).
Compound `Cc1c(C(N)=O)cc([N+](=O)[O-])cc1[N+](=O)[O-]` [dinitolmide] (10 µM) returned a morphology score in experiment [1] of -0.0186. In experiment [2], the SARS-CoV-2 infection rate is 106% (inactive).
In experiment [1], `CCc1c2c(nc3ccc(OC(=O)N4CCC(N5CCCCC5)CC4)cc13)-c1cc3c(c(=O)n1C2)COC(=O)[C@]3(O)CC` [irinotecan] (0.833333 µM) came in with a morphology score of -0.0173. Further, the SARS-CoV-2 infection rate in experiment [2] was 98% (inactive).
